Reference: PubChem BioAssay AID1159580 (chemical genetic matrix, 2015)
Several values for one entry are separate records, joined by “and”; a condition that tells them apart may be missing. Equal entries are not always repeated. The whole screen tested about 5,500 compounds, of which about 2,000 (36%) were called active. Inconclusive results (about 18%) are left out. Cut-off read from the data, not from the text of the source: active = normalized growth mostly below about 0.91 (no sharp cut-off); inconclusive = no clear call, values can overlap the other calls; inactive = mostly above about 0.92. The list shows a part of the results.

Assay: chemical genetic growth profiling, strain panel (AID 1159580);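 note: tested at 20 µM; growth read once vehicle control cultures reached saturation at 30 °C; 1 = growth at the plate median or of vehicle wells; lower values mean less growth of the strain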
Conditions: growth OD

Measured: normalized growth

O=C(O)c1cc2cc(Cc3cccnc3)ccc2o1
inactive: S. cerevisiae deletion strains, locus YAL013W, strain DEP1, stronger effect = lower value 1.02 | S. cerevisiae deletion strains, locus YAL040C, strain CLN3, stronger effect = lower value 0.986 | S. cerevisiae deletion strains, locus YBR021W, strain FUR4, stronger effect = lower value 1 | S. cerevisiae deletion strains, locus YBR229C, strain ROT2, stronger effect = lower value 1.01 | S. cerevisiae deletion strains, locus YCL029C, strain bik1, stronger effect = lower value 0.995 | S. cerevisiae deletion strains, locus YCL061C, strain MRC1 (second series), stronger effect = lower value 1.01 | S. cerevisiae deletion strains, locus YDL035C, strain GPR1, stronger effect = lower value 0.994 | S. cerevisiae deletion strains, locus YDL074C, strain BRE1, stronger effect = lower value 0.995 | S. cerevisiae deletion strains, locus YDL101C, strain DUN1, stronger effect = lower value 1.01 | S. cerevisiae deletion strains, locus YDL134C, strain PPH21, stronger effect = lower value 0.993 | S. cerevisiae deletion strains, locus YDL185W, strain tfp1, stronger effect = lower value 0.994 | S. cerevisiae deletion strains, locus YDL192W, strain arf1, stronger effect = lower value 1 | S. cerevisiae deletion strains, locus YDR101C, strain arx1, stronger effect = lower value 1.02 | S. cerevisiae deletion strains, locus YDR162C, strain NBP2, stronger effect = lower value 1 | S. cerevisiae deletion strains, locus YDR318W, strain mcm21, stronger effect = lower value 0.986 | S. cerevisiae deletion strains, locus YDR363W, strain ESC2, stronger effect = lower value 1.01 | S. cerevisiae deletion strains, locus YDR388W, stronger effect = lower value 0.989 | S. cerevisiae deletion strains, locus YDR502C, strain sam2, stronger effect = lower value 0.996 | S. cerevisiae deletion strains, locus YEL061C, strain CIN8, stronger effect = lower value 1 | S. cerevisiae deletion strains, locus YER002W, strain NOP16, stronger effect = lower value 0.99 | S. cerevisiae deletion strains, locus YER110C, stronger effect = lower value 0.995 | S. cerevisiae deletion strains, locus YER155C, strain BEM2, stronger effect = lower value 1.01 | S. cerevisiae deletion strains, locus YER167W, strain BCK2, stronger effect = lower value 1 | S. cerevisiae deletion strains, locus YGL078C, strain dbp3, stronger effect = lower value 0.991 | S. cerevisiae deletion strains, locus YGL086W, strain mad1, stronger effect = lower value 0.998 | S. cerevisiae deletion strains, locus YGL248W, strain PDE1, stronger effect = lower value 1 | S. cerevisiae deletion strains, locus YGR135W, strain pre9, stronger effect = lower value 1.01 | S. cerevisiae deletion strains, locus YGR229C, strain SMI1, stronger effect = lower value 1.05 | S. cerevisiae deletion strains, locus YGR252W, strain gcn5, stronger effect = lower value 0.92 | S. cerevisiae deletion strains, locus YHR030C, strain SLT2, stronger effect = lower value 0.997 | S. cerevisiae deletion strains, locus YHR079C, strain IRE1 (second series), stronger effect = lower value 0.985 | S. cerevisiae deletion strains, locus YHR094C, strain hxt1, stronger effect = lower value 0.995 | S. cerevisiae deletion strains, locus YHR129C, strain ARP1, stronger effect = lower value 0.997 | S. cerevisiae deletion strains, locus YHR200W, strain rpn10, stronger effect = lower value 0.994 | S. cerevisiae deletion strains, locus YIL066C, strain RNR3, stronger effect = lower value 1.01 | S. cerevisiae deletion strains, locus YIL073C, strain SPO22, stronger effect = lower value 1.01 | S. cerevisiae deletion strains, locus YIL125W, strain kgd1, stronger effect = lower value 0.999 | S. cerevisiae deletion strains, locus YIR030C, strain dcg1, stronger effect = lower value 0.995 | S. cerevisiae deletion strains, locus YJL095W, strain BCK1, stronger effect = lower value 1.01 | S. cerevisiae deletion strains, locus YJL134W, strain LCB3, stronger effect = lower value 1 | S. cerevisiae deletion strains, locus YJL168C, strain set2, stronger effect = lower value 0.991 | S. cerevisiae deletion strains, locus YJL187C, strain SWE1 (second series), stronger effect = lower value 1.01 | S. cerevisiae deletion strains, locus YJR043C, strain POL32, stronger effect = lower value 1.02 | S. cerevisiae deletion strains, locus YJR075W, strain HOC1, stronger effect = lower value 1.01 | S. cerevisiae deletion strains, locus YKL009W, strain mrt4, stronger effect = lower value 0.983 | S. cerevisiae deletion strains, locus YKL068W, stronger effect = lower value 0.992 | S. cerevisiae deletion strains, locus YKL085W, strain MDH1 (second series), stronger effect = lower value 0.999 | S. cerevisiae deletion strains, locus YKL085W, strain MDH1, stronger effect = lower value 0.999 | S. cerevisiae deletion strains, locus YKL190W, strain CNB1, stronger effect = lower value 1.01 | S. cerevisiae deletion strains, locus YKR001C, strain vps1, stronger effect = lower value 0.997 | S. cerevisiae deletion strains, locus YLR039C, strain RIC1, stronger effect = lower value 1.01 | S. cerevisiae deletion strains, locus YLR058C, strain SHM2, stronger effect = lower value 1.01 | S. cerevisiae deletion strains, locus YLR102C, strain apc9, stronger effect = lower value 0.991 | S. cerevisiae deletion strains, locus YLR262C, strain YPT6, stronger effect = lower value 1.03 | S. cerevisiae deletion strains, locus YLR268W, strain sec22, stronger effect = lower value 0.986 | S. cerevisiae deletion strains, locus YLR330W, strain CHS5, stronger effect = lower value 1.01 | S. cerevisiae deletion strains, locus YLR342W, strain FKS1 (second series), stronger effect = lower value 0.988 | S. cerevisiae deletion strains, locus YLR371W, strain rom2, stronger effect = lower value 0.988 | S. cerevisiae deletion strains, locus YLR418C, strain cdc73, stronger effect = lower value 0.975 | S. cerevisiae deletion strains, locus YML016C, strain PPZ1, stronger effect = lower value 1 | S. cerevisiae deletion strains, locus YML032C, strain rad52, stronger effect = lower value 0.995 | S. cerevisiae deletion strains, locus YML124C, strain tub3, stronger effect = lower value 0.994 | S. cerevisiae deletion strains, locus YMR078C, strain ctf18, stronger effect = lower value 0.995 | S. cerevisiae deletion strains, locus YMR223W, strain ubp8, stronger effect = lower value 0.995 | S. cerevisiae deletion strains, locus YMR263W, strain SAP30, stronger effect = lower value 1 | S. cerevisiae deletion strains, locus YMR307W, strain GAS1, stronger effect = lower value 0.967 and 0.989 | S. cerevisiae deletion strains, locus YNL067W, strain RPL9B, stronger effect = lower value 1 | S. cerevisiae deletion strains, locus YNL153C, strain GIM3, stronger effect = lower value 1.02 | S. cerevisiae deletion strains, locus YNL175C, strain NOP13, stronger effect = lower value 1 | S. cerevisiae deletion strains, locus YNL197C, strain WHI3, stronger effect = lower value 1.02 | S. cerevisiae deletion strains, locus YNL224C, strain SQS1, stronger effect = lower value 1.02 | S. cerevisiae deletion strains, locus YNL233W, strain BNI4, stronger effect = lower value 1 | S. cerevisiae deletion strains, locus YNL250W, strain rad50, stronger effect = lower value 0.989 | S. cerevisiae deletion strains, locus YNL271C, strain bni1, stronger effect = lower value 0.999 | S. cerevisiae deletion strains, locus YNL298W, strain CLA4, stronger effect = lower value 0.981 | S. cerevisiae deletion strains, locus YNL307C, strain MCK1, stronger effect = lower value 0.995 | S. cerevisiae deletion strains, locus YNR052C, strain pop2, stronger effect = lower value 0.99 | S. cerevisiae deletion strains, locus YOL006C, strain TOP1, stronger effect = lower value 1.04 | S. cerevisiae deletion strains, locus YOL012C, strain htz1 1.18 | S. cerevisiae deletion strains, locus YOL147C, strain pex11, stronger effect = lower value 0.995 | S. cerevisiae deletion strains, locus YOR061W, strain CKA2, stronger effect = lower value 1.01 | S. cerevisiae deletion strains, locus YOR069W, strain VPS5, stronger effect = lower value 1 | S. cerevisiae deletion strains, locus YOR083W, strain WHI5 (second series), stronger effect = lower value 1.03 | S. cerevisiae deletion strains, locus YOR136W, strain idh2, stronger effect = lower value 0.997 | S. cerevisiae deletion strains, locus YOR144C, strain elg1, stronger effect = lower value 0.995 | S. cerevisiae deletion strains, locus YOR184W, strain ser1, stronger effect = lower value 0.988 | S. cerevisiae deletion strains, locus YOR316C, strain cot1, stronger effect = lower value 0.992 | S. cerevisiae deletion strains, locus YPL055C, strain LGE1, stronger effect = lower value 1.03 and 1.01 | S. cerevisiae deletion strains, locus YPL241C, strain CIN2, stronger effect = lower value 1.01 | S. cerevisiae deletion strains, locus YPR119W, strain clb2, stronger effect = lower value 0.992 | S. cerevisiae deletion strains, locus YPR141C, strain kar3, stronger effect = lower value 0.996 | S. cerevisiae deletion strains, locus YPR163C, strain tif3, stronger effect = lower value 0.993 | S. cerevisiae deletion strains, locus YPR167C, strain met16, stronger effect = lower value 0.991 | S. cerevisiae deletion strains, strain wtn01, stronger effect = lower value 0.986 | S. cerevisiae strains, strain wild type, stronger effect = lower value 1
